Screening results as filed in PubChem BioAssay.
This is a sample that favours compounds with a hit; in the whole collection about 1.8% have one here.
MLL AF4-AF9 inh = inhibitors of AF4 peptide binding to AF9, primary screen, biochemical, AlphaScreen, biotin-AF4 peptide, FLAG-AF9, single point | Protein AF-9 (Homo sapiens), P42568 | 350,000 tested, 0.47% active | inhibition, % at 10 µM;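 active = every replicate reaching a set inhibition limit, whatever the replicate mean, cut at about 25% in these data; inconclusive = mean inhibition reaches that limit but some replicates miss it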;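 note: 0% = plate neutral control median and 100% = total signal loss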
Target sequence (P42568 whole entry, looked up): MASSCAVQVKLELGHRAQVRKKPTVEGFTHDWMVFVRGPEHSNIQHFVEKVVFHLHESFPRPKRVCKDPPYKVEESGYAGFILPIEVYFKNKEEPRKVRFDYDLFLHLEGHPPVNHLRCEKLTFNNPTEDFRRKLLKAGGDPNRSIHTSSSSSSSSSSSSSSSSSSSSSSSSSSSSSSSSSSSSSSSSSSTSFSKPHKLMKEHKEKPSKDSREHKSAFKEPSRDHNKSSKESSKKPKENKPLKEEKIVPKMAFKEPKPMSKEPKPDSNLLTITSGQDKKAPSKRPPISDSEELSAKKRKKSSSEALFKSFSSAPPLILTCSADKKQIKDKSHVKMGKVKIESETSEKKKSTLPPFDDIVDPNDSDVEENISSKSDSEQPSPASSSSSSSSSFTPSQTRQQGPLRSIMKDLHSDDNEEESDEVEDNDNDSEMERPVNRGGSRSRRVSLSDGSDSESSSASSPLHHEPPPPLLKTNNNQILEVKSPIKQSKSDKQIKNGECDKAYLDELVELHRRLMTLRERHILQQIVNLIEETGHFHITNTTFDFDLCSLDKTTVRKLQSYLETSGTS
DENV2 CPE = inhibitors of DENV2 cytopathic effect, primary screen, cell-based, plate reader, single concentration; DENV2-infected cells, cytopathic effect rescue; CPE inhibition, % at 9.99 µM; 350,000 tested, 1.7% active; AID 651640, 2012; in the data active = CPE inhibition above about 20%, passing the limit was not always enough; inconclusive = no clear call, values can overlap the other calls; tested in BHK-21 cells;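 note: 0% = median of neutral control wells and 100% = median of positive control wells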
ERAP1 HTS inh = human ERAP1 aminopeptidase inhibitors, primary screen, biochemical, single point, plate reader; Endoplasmic reticulum aminopeptidase 1 (Homo sapiens), Q9NZ08; recombinant ERAP1, Leu-AMC fluorescence, 60 min; inhibition, % at 10.7 µM; 340,000 tested, 0.15% active; AID 652197, 2013;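 active = mean replicate inhibition of at least 30%, or all replicates individually reaching that 30% level; inactive = mean below 30% and not every replicate reaching it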;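 note: 0% = neutral control wells and 100% = L-leucinethiol positive control wells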
PDI turbidity = inhibitors of human PDI, primary screen, biochemical, turbidity, single point, plate reader | AID 588391, 2011 | inhibition, % at 10 µM | PDI insulin aggregation turbidity, A650, 90 min | 350,000 tested, 0.052% active;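 active = mean inhibition across replicates of 30% or more, whatever share of single replicates reach that level; inconclusive = mean inhibition below 30% while every single replicate reaches 30%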
ERp5 inh = inhibitors of ERp5-driven insulin aggregation, primary screen, biochemical, turbidity, absorbance 650 nm, single point. Protein disulfide-isomerase A6 (Homo sapiens), Q15084. 90 min. inhibition, % at 9.99 µM. 350,000 tested, 0.05% active;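 active = mean replicate inhibition above about 25%, with every replicate also reaching it, limit read from the data, passing the limit was not always enough; inconclusive = only one of those two criteria met; inactive = neither criterion met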
An asterisk follows results filed as active; ? = inconclusive; . = not tested or not shown; ! = not active in a repeat.

SMILES	MLL AF4-AF9 inh	DENV2 CPE	ERAP1 HTS inh	PDI turbidity	ERp5 inh
Cc1c(C)c2ccc(O)c(CN3CCN(C)CC3)c2oc1=O	-5	7	31*	-50	-3
O=C(Cc1ccccn1)NCC[C@H]1CC[C@@H](NC(=O)Nc2ccccc2)[C@@H](CO)O1	2	-2	6	.	7
CN(C)C(=O)c1ccc(-c2ccc([C@@H]3[C@@H](CO)N4CCCCN(S(C)(=O)=O)C[C@@H]34)cc2)cc1	-5	-7	2	.	-4
COc1ccc(C(CCN2CCOCC2)c2c(OC)cc(OC)c3c(C)cc(=O)oc23)cc1 (stereo unspecified)	-13	56*	-3	0	3
Cc1noc(C)c1NC(=O)N(C)C[C@@H]1Oc2ccc(NC(=O)C3CCCCC3)cc2CC(=O)N([C@H](C)CO)C[C@H]1C	-1	2	1	.	3
CC(C)(C)[C@@H]1C=C(C(=O)N2CCN(Cc3ccc4c(c3)OCO4)CC2)O[C@H](OCc2ccc(CO)cc2)C1	10	34*!	5	14	-2
C[C@H](CO)N1C[C@H](C)[C@H](CN(C)C(=O)CCCN(C)C)OCCCC[C@H](C)Oc2ccc(NC(=O)Nc3ccc(C(F)(F)F)cc3)cc2C1=O	.	-9	.	.	.
O=C(c1ccc(F)cc1)N1CC(=O)N2[C@@H](CO)[C@@H](c3ccc(C#CC4CCCC4)cc3)[C@@H]2C1	3	44*	2	.	2
COc1cccc(S(=O)(=O)N(C)C[C@H]2Oc3ncc(Br)cc3C(=O)N([C@H](C)CO)C[C@H]2C)c1	-5	-7	-2	2	-1
N#Cc1cccc(-c2ccc3c(c2)[C@@H]2[C@@H](CCN2C(=O)c2ccccc2F)[C@@H](CO)N3)c1	.	1	.	.	-5
C[C@H]1CN([C@@H](C)CO)C(=O)c2cc(NC(=O)c3ccncc3)ccc2O[C@H]1CN(C)Cc1ccc(C(=O)O)cc1	0	42*!	2	-4	0
C[C@@H]1CCCCO[C@H](CN(C)Cc2ccc(C(=O)O)cc2)[C@H](C)CN([C@H](C)CO)C(=O)c2cc(NC(=O)c3ccncc3)ccc2O1	-3	42*	2	.	-8
CCCN(CCC)CCNC(=O)C1CCCN(S(=O)(=O)c2ccc3c(c2)oc(=O)n3C)C1 (stereo unspecified)	.	.	.	1	.
COc1ccc2c3c(n(C)c2c1)[C@H](CO)NCC31CCN(Cc2ccccc2Cl)CC1	9	6	.	.	.
Cc1cccc(C)c1OCC(=O)OC/C(O)=C(\C#N)c1nc2ccccc2[nH]1	1	33*	6	1	-1
CN[C@H]1C[C@H]2c3[nH]c4ccccc4c3CCN2C(=O)[C@H]1[C@H](C)O	3	24*	-61	-9	6
Cc1ccc(C(=O)OCC(=O)N(C)c2c(N)n(Cc3ccccc3)c(=O)[nH]c2=O)s1	-7	36*	-2	-1	-5
O=C1C=C(c2cc(Cl)cc(Cl)c2)C[C@@H](c2ccc3c(c2)OCO3)C1	-4	28*	-3	-3	10
CCCCC1OC2(C)OC(=N)C1(C#N)C(C#N)(C#N)C2c1ccccc1 (stereo unspecified)	3	73*	-21	3	1
O=S(=O)(c1ccc(F)cc1)N1CCCCN2[C@H](CO)[C@H](c3ccc(-c4ccccc4)cc3)[C@@H]2C1	-6	-3	-1	.	6
O=C(O)C[C@H]1C[C@@H]2c3cc(NC(=O)Cc4ccncc4)ccc3O[C@@H]2[C@@H](CO)O1	-1	90*	-2	.	1
O=C(C[C@H]1CC[C@@H](NC(=O)Nc2cc(F)ccc2F)[C@H](CO)O1)Nc1ccccc1	-1	.	0	.	4
O=C(C[C@H]1C[C@@H]2c3cc(NC(=O)NC4CCCC4)ccc3O[C@@H]2[C@@H](CO)O1)NCc1ccccc1F	-1	-3	1	.	-6
CC(=O)N1Cc2cc(C(=O)NCC(F)(F)F)nc(-c3cccc(-c4cc5ccccc5o4)c3)c2[C@H]1CCO	20	25*!	2	.	6
O=C(C[C@@H]1C=C[C@H](NC(=O)C2CCOCC2)[C@@H](CO)O1)NCc1ccccc1Cl	-4	?	-1	.	-1
CN1C(=O)c2cc(NC(=O)c3cccs3)ccc2OC[C@@H]2O[C@H](CC(=O)NCC3CC3)CC[C@H]21	.	4	.	.	.
CCOC(=O)C1=C(c2ccccc2)NC(=O)NC1c1cc(Cl)c(O)c(OC)c1 (stereo unspecified)	2	.	6	-3	-2
